Consider 1 compound from ChEMBL document CHEMBL2218924, “A broad activity screen in support of a chemogenomic map for kinase signalling research and drug discovery” (Biochem J, 2013).

The target of assay [1] is T1, Ephrin type-A receptor 3 (Homo sapiens) (UniProt P29320).
T1 sequence (whole entry): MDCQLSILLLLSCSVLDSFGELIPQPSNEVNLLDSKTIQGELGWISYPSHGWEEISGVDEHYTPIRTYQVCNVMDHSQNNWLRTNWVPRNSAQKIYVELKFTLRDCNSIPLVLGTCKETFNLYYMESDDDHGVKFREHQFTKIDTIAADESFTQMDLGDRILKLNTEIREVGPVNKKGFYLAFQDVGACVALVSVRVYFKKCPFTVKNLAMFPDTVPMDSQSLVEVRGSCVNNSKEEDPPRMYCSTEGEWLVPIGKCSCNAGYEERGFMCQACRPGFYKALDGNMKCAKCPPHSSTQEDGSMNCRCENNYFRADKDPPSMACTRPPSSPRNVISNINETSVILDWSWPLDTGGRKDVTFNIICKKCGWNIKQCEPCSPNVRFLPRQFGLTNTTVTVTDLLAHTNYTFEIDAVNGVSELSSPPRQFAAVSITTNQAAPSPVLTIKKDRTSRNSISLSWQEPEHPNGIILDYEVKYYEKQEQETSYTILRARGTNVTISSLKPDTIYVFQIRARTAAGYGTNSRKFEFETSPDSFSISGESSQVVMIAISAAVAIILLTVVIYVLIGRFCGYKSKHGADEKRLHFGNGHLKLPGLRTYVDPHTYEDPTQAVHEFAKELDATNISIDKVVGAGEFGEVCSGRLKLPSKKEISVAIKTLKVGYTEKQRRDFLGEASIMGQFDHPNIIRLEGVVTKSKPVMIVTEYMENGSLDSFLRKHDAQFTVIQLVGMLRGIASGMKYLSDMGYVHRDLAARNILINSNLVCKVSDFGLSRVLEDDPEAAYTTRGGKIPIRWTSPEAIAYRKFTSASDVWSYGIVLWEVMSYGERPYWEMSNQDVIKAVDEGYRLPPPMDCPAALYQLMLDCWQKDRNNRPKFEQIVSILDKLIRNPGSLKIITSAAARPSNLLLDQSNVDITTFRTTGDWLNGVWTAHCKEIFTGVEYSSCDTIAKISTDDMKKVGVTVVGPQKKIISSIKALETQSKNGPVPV
To be noted: at 10 µM.

Assay [2] concerns the target Ephrin type-A receptor 4 (Homo sapiens) (UniProt P54764). The note with it: at 1 µM.
For assay [3] the target is unchanged. To be noted: at 10 µM.
Assay [4] addresses Ephrin type-A receptor 5 (Homo sapiens) (UniProt P54756). The note with it: at 1 µM.
Assay [5] shares this target. The note with it: at 10 µM.
In assay [6] the target is Ephrin type-A receptor 7 (Homo sapiens) (UniProt Q15375). The note with it: at 1 µM.
Ephrin type-A receptor 7 (Homo sapiens), sequence (Q15375 28-998 limits assumed): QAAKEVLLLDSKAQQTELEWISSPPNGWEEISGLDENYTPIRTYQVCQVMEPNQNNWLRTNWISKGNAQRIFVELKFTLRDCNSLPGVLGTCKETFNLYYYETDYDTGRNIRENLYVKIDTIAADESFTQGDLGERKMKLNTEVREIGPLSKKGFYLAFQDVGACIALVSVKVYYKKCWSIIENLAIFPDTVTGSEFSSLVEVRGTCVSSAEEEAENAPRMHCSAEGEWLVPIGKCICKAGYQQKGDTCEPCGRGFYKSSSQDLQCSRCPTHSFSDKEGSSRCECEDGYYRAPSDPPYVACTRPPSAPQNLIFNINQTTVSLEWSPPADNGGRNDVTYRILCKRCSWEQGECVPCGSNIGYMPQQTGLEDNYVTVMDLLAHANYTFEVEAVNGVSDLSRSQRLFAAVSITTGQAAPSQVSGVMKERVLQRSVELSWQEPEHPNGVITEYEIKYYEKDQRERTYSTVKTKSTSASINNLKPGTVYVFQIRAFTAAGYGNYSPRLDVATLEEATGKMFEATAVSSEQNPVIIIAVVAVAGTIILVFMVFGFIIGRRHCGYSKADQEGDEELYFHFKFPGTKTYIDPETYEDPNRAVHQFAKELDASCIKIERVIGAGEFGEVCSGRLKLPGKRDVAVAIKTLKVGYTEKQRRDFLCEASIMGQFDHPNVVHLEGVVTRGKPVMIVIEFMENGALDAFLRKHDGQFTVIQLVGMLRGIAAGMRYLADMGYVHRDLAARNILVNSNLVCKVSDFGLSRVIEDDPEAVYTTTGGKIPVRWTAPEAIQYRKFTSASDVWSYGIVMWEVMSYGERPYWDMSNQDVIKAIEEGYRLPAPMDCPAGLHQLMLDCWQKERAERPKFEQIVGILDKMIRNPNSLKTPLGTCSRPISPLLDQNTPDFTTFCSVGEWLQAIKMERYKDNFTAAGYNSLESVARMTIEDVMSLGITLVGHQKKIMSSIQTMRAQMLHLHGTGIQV
Assay [7] shares this target. To be noted: at 10 µM.
The target in assay [8] is T2, Ephrin type-A receptor 8 (Homo sapiens) (UniProt P29322).
T2 sequence (whole entry): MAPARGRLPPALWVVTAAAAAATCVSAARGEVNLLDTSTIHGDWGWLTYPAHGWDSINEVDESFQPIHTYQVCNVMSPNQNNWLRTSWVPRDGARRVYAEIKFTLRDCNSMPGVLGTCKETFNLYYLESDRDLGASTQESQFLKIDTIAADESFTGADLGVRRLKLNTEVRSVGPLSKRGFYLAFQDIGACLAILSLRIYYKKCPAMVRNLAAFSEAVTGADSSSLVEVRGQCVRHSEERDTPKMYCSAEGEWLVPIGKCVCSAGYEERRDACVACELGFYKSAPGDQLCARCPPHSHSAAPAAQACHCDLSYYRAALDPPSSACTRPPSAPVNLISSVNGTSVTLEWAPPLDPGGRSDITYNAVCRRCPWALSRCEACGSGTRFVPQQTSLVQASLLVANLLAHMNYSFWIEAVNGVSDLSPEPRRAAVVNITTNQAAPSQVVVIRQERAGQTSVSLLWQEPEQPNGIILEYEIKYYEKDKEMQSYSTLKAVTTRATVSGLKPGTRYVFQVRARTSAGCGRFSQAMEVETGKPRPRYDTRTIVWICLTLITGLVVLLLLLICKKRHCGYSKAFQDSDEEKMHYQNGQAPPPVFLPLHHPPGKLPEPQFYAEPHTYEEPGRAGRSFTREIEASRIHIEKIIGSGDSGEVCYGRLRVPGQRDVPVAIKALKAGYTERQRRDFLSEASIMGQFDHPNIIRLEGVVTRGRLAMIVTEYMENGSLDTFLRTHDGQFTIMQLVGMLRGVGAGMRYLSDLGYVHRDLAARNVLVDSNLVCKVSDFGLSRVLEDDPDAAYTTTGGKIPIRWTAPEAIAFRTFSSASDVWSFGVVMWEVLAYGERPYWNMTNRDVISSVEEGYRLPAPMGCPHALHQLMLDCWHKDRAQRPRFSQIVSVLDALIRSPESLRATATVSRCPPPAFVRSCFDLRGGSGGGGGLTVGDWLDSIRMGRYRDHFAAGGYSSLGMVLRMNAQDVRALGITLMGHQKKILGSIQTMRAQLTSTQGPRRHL
To be noted: at 1 µM.

The target in assay [9] is T2, Ephrin type-A receptor 8 (Homo sapiens). To be noted: at 10 µM.
For assay [10], the target named is T3, Ephrin type-B receptor 1 (Homo sapiens) (UniProt P54762).
T3 sequence (whole entry): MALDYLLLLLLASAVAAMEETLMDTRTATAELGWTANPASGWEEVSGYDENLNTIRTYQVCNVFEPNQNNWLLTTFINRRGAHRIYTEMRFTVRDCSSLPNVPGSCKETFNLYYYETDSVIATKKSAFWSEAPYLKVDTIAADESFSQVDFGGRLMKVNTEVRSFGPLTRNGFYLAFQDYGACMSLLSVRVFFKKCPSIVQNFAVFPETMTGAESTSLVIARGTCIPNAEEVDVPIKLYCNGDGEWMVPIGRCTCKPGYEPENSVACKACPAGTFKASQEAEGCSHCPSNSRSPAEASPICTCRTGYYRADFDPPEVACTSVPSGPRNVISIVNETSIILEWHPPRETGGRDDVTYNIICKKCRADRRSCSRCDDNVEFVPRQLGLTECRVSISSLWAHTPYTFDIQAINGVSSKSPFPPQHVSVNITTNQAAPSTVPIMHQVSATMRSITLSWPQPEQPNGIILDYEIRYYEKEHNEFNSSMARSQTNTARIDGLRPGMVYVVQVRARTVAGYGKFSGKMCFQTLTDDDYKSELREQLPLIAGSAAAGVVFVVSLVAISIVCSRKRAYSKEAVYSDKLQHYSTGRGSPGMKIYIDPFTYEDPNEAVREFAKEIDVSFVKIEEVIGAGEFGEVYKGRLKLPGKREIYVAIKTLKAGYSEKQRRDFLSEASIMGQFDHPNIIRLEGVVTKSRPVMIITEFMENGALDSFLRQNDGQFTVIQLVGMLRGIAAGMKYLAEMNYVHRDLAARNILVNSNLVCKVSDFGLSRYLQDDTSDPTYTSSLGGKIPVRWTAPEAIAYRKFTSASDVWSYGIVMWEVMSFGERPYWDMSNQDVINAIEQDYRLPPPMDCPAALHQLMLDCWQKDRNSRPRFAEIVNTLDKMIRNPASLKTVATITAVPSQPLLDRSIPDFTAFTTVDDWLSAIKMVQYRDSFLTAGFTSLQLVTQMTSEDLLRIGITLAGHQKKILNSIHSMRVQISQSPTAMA
The note with it: at 1 µM.

Ephrin type-A receptor 5 (Homo sapiens), sequence (P54756 whole entry): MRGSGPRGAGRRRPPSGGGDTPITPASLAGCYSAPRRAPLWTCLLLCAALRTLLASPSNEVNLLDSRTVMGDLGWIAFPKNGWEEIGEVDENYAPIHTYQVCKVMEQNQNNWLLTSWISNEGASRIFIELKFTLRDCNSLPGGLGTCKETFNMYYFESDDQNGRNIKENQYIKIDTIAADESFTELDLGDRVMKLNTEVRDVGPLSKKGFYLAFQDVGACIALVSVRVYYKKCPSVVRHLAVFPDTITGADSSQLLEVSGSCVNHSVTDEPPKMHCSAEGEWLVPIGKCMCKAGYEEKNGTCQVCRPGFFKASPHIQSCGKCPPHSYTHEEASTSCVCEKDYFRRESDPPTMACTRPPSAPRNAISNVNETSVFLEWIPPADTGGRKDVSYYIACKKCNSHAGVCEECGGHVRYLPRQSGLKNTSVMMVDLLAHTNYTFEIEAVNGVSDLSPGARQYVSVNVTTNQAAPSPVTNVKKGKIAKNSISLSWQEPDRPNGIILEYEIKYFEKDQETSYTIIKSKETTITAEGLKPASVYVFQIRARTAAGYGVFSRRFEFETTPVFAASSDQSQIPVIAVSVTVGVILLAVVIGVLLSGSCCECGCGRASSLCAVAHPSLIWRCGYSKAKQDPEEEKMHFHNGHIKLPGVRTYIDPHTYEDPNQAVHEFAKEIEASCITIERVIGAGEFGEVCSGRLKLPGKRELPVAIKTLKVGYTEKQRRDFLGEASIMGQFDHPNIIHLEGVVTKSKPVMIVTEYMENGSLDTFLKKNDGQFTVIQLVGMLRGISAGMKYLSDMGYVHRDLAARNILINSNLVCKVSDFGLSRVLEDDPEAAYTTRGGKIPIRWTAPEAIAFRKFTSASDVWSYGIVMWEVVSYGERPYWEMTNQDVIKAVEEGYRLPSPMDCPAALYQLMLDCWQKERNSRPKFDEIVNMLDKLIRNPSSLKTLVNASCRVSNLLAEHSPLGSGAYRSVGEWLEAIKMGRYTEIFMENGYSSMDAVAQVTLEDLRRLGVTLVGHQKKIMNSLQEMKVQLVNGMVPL
Ephrin type-A receptor 4 (Homo sapiens), sequence (P54764 whole entry): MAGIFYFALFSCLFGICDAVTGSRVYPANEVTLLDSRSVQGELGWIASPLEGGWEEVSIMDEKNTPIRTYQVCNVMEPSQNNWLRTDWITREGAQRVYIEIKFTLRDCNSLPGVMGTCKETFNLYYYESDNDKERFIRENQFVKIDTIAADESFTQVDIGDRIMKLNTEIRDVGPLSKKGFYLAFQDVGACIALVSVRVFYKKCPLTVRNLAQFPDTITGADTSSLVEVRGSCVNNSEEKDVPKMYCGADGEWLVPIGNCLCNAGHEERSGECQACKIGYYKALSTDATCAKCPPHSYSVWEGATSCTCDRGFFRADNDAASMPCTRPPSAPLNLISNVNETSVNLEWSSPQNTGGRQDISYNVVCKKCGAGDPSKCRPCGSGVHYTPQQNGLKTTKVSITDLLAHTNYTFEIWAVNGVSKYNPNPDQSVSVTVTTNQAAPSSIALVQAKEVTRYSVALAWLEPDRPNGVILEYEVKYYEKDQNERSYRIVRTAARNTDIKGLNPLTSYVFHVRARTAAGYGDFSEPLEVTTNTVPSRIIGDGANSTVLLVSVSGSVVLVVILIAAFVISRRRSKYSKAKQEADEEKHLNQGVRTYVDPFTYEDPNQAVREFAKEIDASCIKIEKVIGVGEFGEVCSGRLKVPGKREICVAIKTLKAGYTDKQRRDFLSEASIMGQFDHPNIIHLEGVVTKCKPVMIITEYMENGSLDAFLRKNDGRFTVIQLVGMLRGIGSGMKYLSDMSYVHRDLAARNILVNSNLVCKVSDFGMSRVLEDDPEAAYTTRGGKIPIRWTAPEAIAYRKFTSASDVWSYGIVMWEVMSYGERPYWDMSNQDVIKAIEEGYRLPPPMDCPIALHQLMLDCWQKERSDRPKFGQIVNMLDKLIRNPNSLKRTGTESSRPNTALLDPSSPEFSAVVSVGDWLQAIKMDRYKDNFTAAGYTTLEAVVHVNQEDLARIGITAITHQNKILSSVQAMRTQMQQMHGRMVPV

The term residual activity denotes the signal under treatment as a percentage of the control signal. Low values mean a large loss of activity, high ones a small loss of activity. In the case of `O=C1NC(=O)c2cc(Nc3ccc(F)cc3)c(Nc3ccc(F)cc3)cc21`, the residual activity was 76% in assay [1]; 100% in [2]; 83% in [3]; 93% in [4]; 71% in [5]; 74% in assay [6]. Moreover, the residual activity in assay [7] is 21%; in assay [8], 87%; in assay [9], 56%; in assay [10] it was 82%.
